Only some compounds are listed: those with a hit (about 5% of all), similar ones and a draw of the others.
USP10 block – inhibitors of human USP10 deubiquitinase; AID 1645856, 2021; purified USP10, Ub-rhodamine fluorescence, 60 min; 1.1% of 47,000 active; Ubiquitin carboxyl-terminal hydrolase 10 (Homo sapiens), Q14694; inhibition, % at 20 µM
USP8 block – inhibitors of human USP8 deubiquitinase | Ubiquitin carboxyl-terminal hydrolase 8 (Homo sapiens), P40818 | purified USP8, Ub-rhodamine cleavage fluorescence, 30 min | inhibition, % at 20 µM | 4.2% of 47,000 active
USP7 block – inhibitors of human USP7 deubiquitinase; Ubiquitin carboxyl-terminal hydrolase 7 (Homo sapiens), Q93009; purified USP7, Ub-rhodamine cleavage fluorescence; inhibition, % at 20 µM; 0.3% of 47,000 active
UCHL1 inh – inhibitors of human UCHL1 deubiquitinase. purified UCHL1, Ub-rhodamine cleavage fluorescence. 0.2% of 47,000 active. inhibition, % at 20 µM. Ubiquitin carboxyl-terminal hydrolase isozyme L1 (Homo sapiens), P09936
Of the large screens only hits and unclear results are named; the others gave an inactive call. No stated cut-off is given here; in the data, active means inhibition above about 30%; inactive means the rest.

CC1(C)CCCC2=C1CC(C)(C)C(N(C(=O)/C=C/C(=O)O)c1ccccc1)C2 (stereo unspecified)	USP10 block 34.2, USP8 block 59.2
CCOc1ccc(-n2c(SCC(=O)Nc3ccc(C)cc3)nnc2-c2c[nH]c3ccccc23)cc1	USP10 block 71, USP8 block 97
O=C(COc1ccc(N2CC(C(=O)NCc3ccc4c(c3)OCO4)CC2=O)cc1)Nc1ccc(Cl)cc1 (stereo unspecified)	USP10 block 38.2
O=S(=O)(c1ccccc1)c1nnn2c1nc(NCc1ccc(Cl)cc1)c1ccccc12	none
CCCn1c2ccccc2n2c(C(C)=O)c(-c3ccccc3)nc12	none
COc1ccc(N2CCN(CCCNC(=O)c3ccc4c(=O)n(CCc5ccccc5)c(=O)[nH]c4c3)CC2)cc1	none
COc1ccc(/C=C/c2ccnc3nc(-n4cccc4)nn23)cc1	none
COc1cccc(NC(=O)c2cc(-c3cccs3)on2)c1	none
CCCCOC(=O)c1c(C)oc2c1cc(NS(=O)(=O)c1ccc(CC)cc1)c1ccccc12	USP8 block 45
O=C(CSc1nc2ccsc2c(=O)n1Cc1ccccc1)Nc1ccccc1C(F)(F)F	none
O=S(=O)(c1ccccc1Cl)N1CCN(CCOc2ccccc2)CC1	none
CCOc1ccc(C(=O)Oc2ccc(-n3cnnn3)cc2)cc1	USP8 block 33
CCc1ccc(C(CC(=O)Nc2ccc3c(c2)OCO3)NC(=O)C(F)(F)F)cc1 (stereo unspecified)	USP8 block 36.6
CN(C)[C@@H]1CN(Cc2ccccc2O)C[C@H]1c1cn(C)c2ccccc12	none
NS(=O)(=O)c1ccc(NC(=O)C2Cc3ccccc3C(=O)O2)cc1 (stereo unspecified)	USP8 block 35.9
N#Cc1ccc(N2CCN(C(=O)c3cccs3)CC2)cc1	none
Cc1cc(C)cc(NC(=O)Nc2ccccc2OCc2cc(=O)n3c(ncn3C(C)C)n2)c1	USP10 block 40, USP8 block 50
O=C(CSc1nnc2ccc(-c3ccccc3)nn12)Nc1ccc(F)cc1	none
CC(OC(=O)c1ccc(N2CCCC2=O)cc1)C(=O)Nc1ccc2c(c1)OCO2 (stereo unspecified)	USP8 block 55.7
CC(C)n1nccc1C(=O)N(C)C[C@H]1C[C@]2(C)[C@@H](CCCC[C@]2(C)O)N1C	none
Cc1ccc(S(=O)(=O)NCC(c2ccc3c(c2)CCN3C)N2CCCCC2)cc1 (stereo unspecified)	none
CC(C)Cn1c(=O)c2nscc2n(CC(=O)Nc2ccccc2)c1=O	USP8 block 62.7
COc1cc2c(cc1OC)[C@H](C)N(CC1C(=O)O[C@@H]3C[C@@]4(C)CCC[C@H](C)C4=C[C@H]13)CC2 (stereo partly specified)	USP8 block 45
O=C(c1cccc(Br)c1)N1CCC2(CC1)NCCc1[nH]cnc12	none
Cc1cc(C(=O)COC(=O)c2ccc(C(C)(C)C)cc2)c(C)n1Cc1ccc2c(c1)OCO2	USP8 block 34
c1ccc(-c2cc3c(N4CCc5ccccc5C4)ncnc3s2)cc1	USP8 block 53.4
Cc1ccccc1CNC(=O)CCn1cnc2c(-c3ccccc3)noc2c1=O	USP8 block 38
CC(=O)N1c2ccccc2NC2=C(C(=O)CC(c3ccco3)C2)C1c1ccc(Cl)cc1 (stereo unspecified)	USP8 block 43
N#Cc1cccc(NC(=O)Cn2cccc2-c2nc(-c3ccccc3)no2)c1	USP8 block 31
CCOC(=O)c1noc2nc(C)nc(NCc3ccc(OC)cc3)c12	USP8 block 40
CCc1ccc(CN(C)C(=O)c2ccc(NS(=O)(=O)c3ccc(F)c(F)c3)cc2)cc1	USP10 block 37.9
O=c1ccc(-c2noc(-c3cccc4[nH]ccc34)n2)c[nH]1	none
O=S(=O)(c1ccc(F)cc1)N1CCC2(CC1)CC2c1nnc(-c2cccc(F)c2)o1 (stereo unspecified)	none
Cc1cccc(NC(=O)Nc2ccc(C)n(CC(=O)Nc3ccc(C)c(C)c3)c2=O)c1	USP10 block 42, USP8 block 74
O=C(COC(=O)C(Cc1c[nH]c2ccccc12)NC(=O)c1ccccc1Cl)c1ccc([N+](=O)[O-])cc1 (stereo unspecified)	none
COc1cc(NC(=O)c2ccc3c(c2)OCO3)ccc1-c1cc2ccccc2oc1=O	USP8 block 69
Cc1nn(Cc2ccccc2)c2[nH]c(=O)cc(C(F)(F)F)c12	none
Cc1ccccc1CNC(=O)N1CC[C@@H]2CN(Cc3cccnc3)S(=O)(=O)[C@@H]2CC1	none

From PubChem BioAssay
